Measurements published in PubChem BioAssay (Tox21).
Inconclusive results are not listed. Activity calls are given as the source filed them. Unless noted, the call rests on the fitted dose curve; in most records, active means well fitted curve in the direction sought with a large enough effect in the repeat runs; inconclusive means weak or mixed curves; inactive means no such curve, though single readings can be large; an effect the other way counts as inactive or inconclusive.

Columns and labels:
[1] = qHTS assay to identify small molecule antagonists of the estrogen related receptor (ERR) signaling pathway from Tox21 library - cell viability counter screen (AID 1224834); further: nearly all actives have a fitted effect of over 30% in size
Method in brief: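 Viability readout (CellTiter-Fluor fluorescence, 30 min at 37 C) multiplexed with the ERR assay; cells treated 17.5 h at 37 C with compounds delivered in DMSO.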

[2] = biological target: Luciferin 4-monooxygenase (Photinus pyralis) (UniProt P08659); test: qHTS assay to identify small molecule inhibitors of firefly luciferase (AID 1224835); further: nearly all actives have a fitted effect of over 25% in size; further: potency means the concentration at half of the fitted maximal effect
Method in brief: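 Quantitative HTS format; KM concentrations of both substrates. Purified P. pyralis FLuc activity quantified from luminescence images.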

[3] = qHTS assay to identify small molecule agonists of the constitutive androstane receptor (CAR) signaling pathway - cell viability counter screen (AID 1224836); further: nearly all actives have a fitted effect of over 45% in size
Method in brief: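 Counter screen multiplexed with the CAR reporter readout: HepG2 cells co-transfected with hCAR and the CYP2B6-2.2kb construct receive a 15-concentration compound series and 0.75 uM PK11195 (final), then CellTiter-Fluor fluorescence is read after 23 h.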

[4] = qHTS assay to identify small molecule antagonists of the estrogen related receptor signaling pathway with the pleiotropic PPARgamma coactivator (PGC) from Tox21 10K library - cell viability counter screen (AID 1224840; active means well fitted cell-killing curve with a large enough effect in the repeat runs, not every such curve was filed as active; further: nearly all actives have a fitted effect of over 40% in size)
Method in brief: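 Compounds in DMSO, alongside positive and negative controls, were pinned onto PGC/ERR cells (2,000 per well). Exposure lasted 17.5 hours at 37 C, followed by a 30-minute CellTiter-Fluor incubation and fluorescence reading.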

[5] = biological target: Thyrotropin receptor (Homo sapiens) (UniProt P16473); test: qHTS assay to identify small molecule agonists of the thyroid stimulating hormone receptor (TSHR) signaling pathway (AID 1224843; calls by dose curve; further: nearly all actives have a fitted effect of over 45% in size)
Method in brief: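 TSHR-expressing HEK293 cells (800 per well) were exposed to compounds for 30 min at room temperature. cAMP was then detected by HTRF competition with cAMP-d2 and anti-cAMP cryptate, read after 1 h at room temperature. Fifteen concentrations, triplicate.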

[6] = qHTS assay to identify small molecule agonists of H2AX (AID 1224845; active means well fitted activation curve with a large enough effect in the signal ratio in the repeat runs, not every such curve was filed as active; the % refers to the signal ratio)
Method in brief: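 Wild-type CHO-K1 cells plated overnight, then exposed 3 hr at 37C to compounds at 15 concentrations (0.76% DMSO). Lysed, then HTRF anti-pH2AX(S139)-cryptate/anti-H2AX-d2 detection after 24 hr at room temperature; emissions 665 and 620 nm.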

[7] = qHTS assay to identify small molecule agonists of H2AX - cell viability counter screen (AID 1224847; calls by dose curve; further: top concentration of the series differs between compounds; nearly all actives have a fitted effect of over 30% in size)
Method in brief: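 We seed wild-type CHO-K1 cells overnight, treat them for 3 hr at 37C with compounds in 15-concentration series, and quantify remaining viability by CellTiter-Glo luminescence.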

[8] = qHTS RealTime-Glo MT Cell Viability Assay in HepG2 cells - 24 hour (AID 1224867); further: nearly all actives have a fitted effect of over 50% in size
Method in brief: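 Cell number in HepG2 cultures estimated from NanoLuc luminescence generated by metabolic reduction of a prosubstrate by living cells. The homogeneous, nonlytic format allowed repeated reads at 0, 8, 16, 24, 32 and 40 h of compound exposure.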

[9] = qHTS RealTime-Glo MT Cell Viability Assay in HEK293 cells - 32 hour (AID 1224868); further: nearly all actives have a fitted effect of over 50% in size; further: potency means the concentration at half of the fitted maximal effect
Method in brief: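 Homogeneous bioluminescent viability format in HEK293 cells (600 cells/well). Following 5 h at 37 C/5% CO2, 23 nL compound was pintooled; the signal was measured repeatedly during 40 h incubation.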

[10] = A CellTox Green Cytotoxicity Assay to monitor cytotoxicity in HEK293 cells - 0 hour (AID 1224869); further: nearly all actives have a fitted effect of over 50% in size
Method in brief: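 Each value comes from one timepoint of a single continuous run in which HEK293 cells with CellTox Green were exposed to compound for up to 40 h at 37 C, dye fluorescence rising with cell death.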

[11] = qHTS RealTime-Glo MT Cell Viability Assay in HepG2 cells - 40 hour (AID 1224870); further: nearly all actives have a fitted effect of over 50% in size
Method in brief: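 HepG2 cells mixed with RealTime-Glo MT reagents (NanoLuc plus cell-permeant prosubstrate) were seeded at 600 cells/well, incubated 5 h at 37 C/5% CO2, then pinned with compounds in DMSO; nonlytic luminescence tracked viability during 40 h treatment.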

[12] = qHTS assay to identify small molecule antagonists of the constitutive androstane receptor (CAR) signaling pathway - cell viability counter screen (AID 1224837); further: nearly all actives have a fitted effect of over 45% in size
Method in brief: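 Fluorescence from CellTiter-Fluor served as the viability signal. Human hepatoma HepG2 cells stably bearing hCAR and CYP2B6-2.2kb received compound plus CITCO (50 nM final) for 23 hr.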

[13] = qHTS assay to identify small molecule agonists of the hypoxia (HIF-1) signaling pathway - cell viability counter screen (AID 1224844; calls by dose curve; further: nearly all actives have a fitted effect of over 50% in size)
Method in brief: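 Luminescent ATP content (CellTiter-Glo, 30 min, room temperature) served as the viability measure in HRE-bla ME-180 cells exposed to compounds for 17 hrs in low-serum medium (0.5% dialyzed FBS).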

[14] = qHTS assay to identify small molecule agonists of the hypoxia (HIF-1) signaling pathway (AID 1224846; active means well fitted activation curve with a large enough effect in the signal ratio in the repeat runs, not every such curve was filed as active; the % refers to the signal ratio)
Method in brief: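 Measured by blue/green FRET after loading CCF4-AM: beta-lactamase expressed from a hypoxia response element in ME-180 cells. Test agents were delivered in DMSO and left 17 hrs; cells had been plated 5 hrs earlier in low-serum (0.5% dialyzed FBS) medium.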

[15] = qHTS assay to identify small molecule agonists of the estrogen related receptor signaling pathway with the pleiotropic PPARgamma coactivator (PGC) from Tox21 10K library (AID 1224842); further: nearly all actives have a fitted effect of over 15% in size
Method in brief: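 PGC/ERR reporter cells (NTP line) were seeded 2,000 per well, rested 6 h at 37 C/5% CO2, then pin-dosed with compounds in DMSO for 18 h at 37 C; luciferase read by One-Glo luminescence after 30 min at room temperature.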

[16] = qHTS assay to identify small molecule antagonists of the estrogen related receptor (ERR) signaling pathway from Tox21 library (AID 1224848); further: nearly all actives have a fitted effect of over 50% in size
Method in brief: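 Cells: ERR line, 2,000/well; 6 h preincubation 37 C/5% CO2. Cpd in DMSO via pin tool; 18 h, 37 C. ONE-Glo, 30 min RT, luminescence.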

[17] = qHTS assay to identify small molecule agonists of the estrogen related receptor (ERR) signaling pathway from Tox21 library (AID 1224849; calls by dose curve; further: nearly all actives have a fitted effect of over 15% in size); settings: ERR reporter cell line, ONE-Glo luciferase, 18 h
Method in brief: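 We plated ERR reporter cells, waited 6 h, added compounds in DMSO by pin tool and incubated them 18 h at 37 C. ONE-Glo was then added and luminescence read after 30 min.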

[18] = biological target: Nuclear receptor subfamily 1 group I member 3 (Homo sapiens) (UniProt Q14994); test: qHTS assay to identify small molecule antagonists of the constitutive androstane receptor (CAR) signaling pathway (AID 1224838);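 further: HepG2 cells stably expressing hCAR with CYP2B6 luciferase reporter stimulated by CITCO; nearly all actives have a fitted effect of over 40% in size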
Method in brief: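 Quantitative HTS in double-stable HepG2-CYP2B6-hCAR cells. After 4 h plating, cells get compound (15 concentrations) and CITCO at 50 nM final, incubate 24 h at 37 C, then ONE-Glo luminescence is read.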

[19] = biological target: Nuclear receptor subfamily 1 group I member 3 (Homo sapiens) (UniProt Q14994); test: qHTS assay to identify small molecule agonists of the constitutive androstane receptor (CAR) signaling pathway (AID 1224839); further: nearly all actives have a fitted effect of over 15% in size
Method in brief: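 A 15-concentration quantitative screen uses HepG2 cells co-transfected stably with human CAR and CYP2B6-2.2kb reporter. Treatment lasts 24 h with 0.75 uM PK11195 final present; ONE-Glo luminescence is the signal.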

[20] = qHTS assay to identify small molecule antagonists of the estrogen related receptor signaling pathway with the pleiotropic PPARgamma coactivator (PGC) from Tox21 10K library (AID 1224841; call rule not given here)
Method in brief: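 Compound exposure ran 18 hours at 37 C in PGC/ERR cells (2,000/well) that had first rested 6 hours in a 37 C/5% CO2 incubator. Luciferase activity was then detected with One-Glo after a 30-minute room-temperature step.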
On the % scale 0 is the no-effect control and ±100 the full control effect.

Chain of Luciferin 4-monooxygenase (Photinus pyralis) (P08659 whole entry, looked up): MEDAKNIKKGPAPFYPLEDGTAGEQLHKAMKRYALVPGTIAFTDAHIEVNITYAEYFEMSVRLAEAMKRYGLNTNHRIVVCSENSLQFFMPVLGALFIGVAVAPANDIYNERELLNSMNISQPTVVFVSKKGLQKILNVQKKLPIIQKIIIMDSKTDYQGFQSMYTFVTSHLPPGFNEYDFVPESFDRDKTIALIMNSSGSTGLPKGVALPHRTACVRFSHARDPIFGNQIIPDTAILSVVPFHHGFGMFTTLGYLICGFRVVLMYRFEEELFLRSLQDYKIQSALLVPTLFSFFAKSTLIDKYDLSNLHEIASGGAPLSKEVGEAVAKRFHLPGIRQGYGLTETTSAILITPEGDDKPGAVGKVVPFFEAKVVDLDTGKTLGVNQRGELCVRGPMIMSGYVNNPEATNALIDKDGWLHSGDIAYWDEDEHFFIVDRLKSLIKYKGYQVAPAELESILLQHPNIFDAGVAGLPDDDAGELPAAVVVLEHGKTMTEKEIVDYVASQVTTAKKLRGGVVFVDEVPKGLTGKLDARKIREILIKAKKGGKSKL
Chain of Thyrotropin receptor (Homo sapiens) (P16473 whole entry, looked up): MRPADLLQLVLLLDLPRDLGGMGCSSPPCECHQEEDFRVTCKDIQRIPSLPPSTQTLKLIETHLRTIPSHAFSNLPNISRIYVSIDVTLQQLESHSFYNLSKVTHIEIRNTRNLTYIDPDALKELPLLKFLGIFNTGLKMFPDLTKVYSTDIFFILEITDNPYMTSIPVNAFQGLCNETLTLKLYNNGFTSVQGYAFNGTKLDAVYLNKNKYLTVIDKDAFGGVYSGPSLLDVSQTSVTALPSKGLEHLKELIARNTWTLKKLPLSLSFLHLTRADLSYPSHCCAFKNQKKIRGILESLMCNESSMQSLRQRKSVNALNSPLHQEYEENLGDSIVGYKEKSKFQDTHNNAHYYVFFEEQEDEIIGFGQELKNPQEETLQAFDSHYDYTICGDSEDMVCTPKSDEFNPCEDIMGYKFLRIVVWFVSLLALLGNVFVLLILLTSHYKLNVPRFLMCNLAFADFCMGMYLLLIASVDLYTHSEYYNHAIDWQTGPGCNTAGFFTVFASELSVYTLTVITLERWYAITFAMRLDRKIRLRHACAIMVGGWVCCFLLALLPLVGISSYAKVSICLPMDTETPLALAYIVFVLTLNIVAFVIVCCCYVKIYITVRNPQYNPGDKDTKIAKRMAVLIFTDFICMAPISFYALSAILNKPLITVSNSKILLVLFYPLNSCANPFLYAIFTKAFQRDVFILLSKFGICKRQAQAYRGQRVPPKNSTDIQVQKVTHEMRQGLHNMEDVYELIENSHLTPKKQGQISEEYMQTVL
Chain of Nuclear receptor subfamily 1 group I member 3 (Homo sapiens) (Q14994 whole entry, looked up): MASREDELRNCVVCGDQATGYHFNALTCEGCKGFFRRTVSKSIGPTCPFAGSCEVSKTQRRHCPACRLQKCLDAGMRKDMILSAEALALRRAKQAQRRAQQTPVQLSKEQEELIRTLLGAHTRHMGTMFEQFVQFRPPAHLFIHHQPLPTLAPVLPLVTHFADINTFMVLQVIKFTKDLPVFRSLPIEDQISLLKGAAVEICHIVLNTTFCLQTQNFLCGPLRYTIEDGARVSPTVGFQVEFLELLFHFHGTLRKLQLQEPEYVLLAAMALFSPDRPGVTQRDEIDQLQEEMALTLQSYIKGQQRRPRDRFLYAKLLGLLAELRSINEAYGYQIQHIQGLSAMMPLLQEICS

Cc1nc2n(c(=O)c1CCN1CCC(c3noc4cc(F)ccc34)CC1)CCCC2
active: Potency [9] 3.79 µM
inactive: Potency [1] | Potency [2] | Potency [3] | Potency [4] | Potency [5] | Potency [6] | Potency [7] | Potency [8] | Potency [10] | Potency [11]

CC(CO)Oc1ccccc1 (centres undefined)
inactive: Potency [1] | Potency [2] | Potency [3] | Potency [12] | Potency [4] | Potency [5] | Potency [13] | Potency [6] | Potency [14] | Potency [7] | Potency [8] | Potency [9] | Potency [10] | Potency [11]

Nc1nc2c(ncn2COCCO)c(=O)[nH]1
inactive: Potency [1] | Potency [2] | Potency [3] | Potency [4] | Potency [15] | Potency [5] | Potency [13] | Potency [14] | Potency [7] | Potency [16] | activity change, positive = activation ([17]; at 42.5 µM (top of the series)) -1.87% | Potency [8] | Potency [9] | Potency [10] | Potency [11]

CCn1c2ccccc2c2cc([N+](=O)[O-])ccc21
inactive: Potency [1] | Potency [2] | Potency [3] | Potency [4] | Potency [13] | Potency [8] | Potency [10] | Potency [11]

C=Cc1ccccc1C=C
inactive: Potency [1] | Potency [2] | Potency [3] | Potency [4] | Potency [5] | Potency [13] | Potency [6] | Potency [14] | Potency [7] | Potency [8] | Potency [10] | Potency [11]

O=C(O)Cc1ccc2c(c1)C(=O)c1ccccc1CO2
inactive: Potency [1] | Potency [3] | Potency [4] | Potency [5] | Potency [13] | Potency [6] | Potency [14] | Potency [7] | Potency [8] | Potency [9] | Potency [10] | Potency [11]
active: Potency [2] 30.9 µM

CCC(COC(=O)CCS)(COC(=O)CCS)COC(=O)CCS
inactive: Potency [1] | Potency [2] | Potency [3] | Potency [18] | Potency [19] | Potency [4] | Potency [20] | Potency [15] | Potency [5] | Potency [6] | Potency [14] | Potency [7] | Potency [16] | activity change, positive = activation ([17]; at 92.4 µM (top of the series)) 4.52% | Potency [8] | Potency [9] | Potency [10] | Potency [11]

COCCOc1cc2cc(C(=O)NC3CCN(C(C)C)CC3)n(CC(=O)Nc3ccc(Cl)cn3)c2cn1
inactive: Potency [1] | Potency [2] | Potency [12] | Potency [4] | Potency [5] | Potency [13] | Potency [6] | Potency [14] | Potency [7] | Potency [8] | Potency [9] | Potency [10] | Potency [11]
